Test results published in the supplement of paper PMC11732987, “Enantioselective OTUD7B fragment discovery through chemoproteomics screening and high-throughput optimisation” (Communications Chemistry, 2025).

Legend:
Assay in all cases: log2 ratio of Biotin-Ahx-Ub-VS probe labelling (fragment/DMSO); higher = less target engagement (more negative = stronger competition), active = hit call of the paper (q ≤ 0.05, log2 ratio ≤ -1)
Settings in all cases: compound concentration: 200 uM; treatment time: 3 h
USP34 = USP34 (UniProt Q70CQ2)
USP34, sequence (Q70CQ2 whole entry, the tested form may be a part): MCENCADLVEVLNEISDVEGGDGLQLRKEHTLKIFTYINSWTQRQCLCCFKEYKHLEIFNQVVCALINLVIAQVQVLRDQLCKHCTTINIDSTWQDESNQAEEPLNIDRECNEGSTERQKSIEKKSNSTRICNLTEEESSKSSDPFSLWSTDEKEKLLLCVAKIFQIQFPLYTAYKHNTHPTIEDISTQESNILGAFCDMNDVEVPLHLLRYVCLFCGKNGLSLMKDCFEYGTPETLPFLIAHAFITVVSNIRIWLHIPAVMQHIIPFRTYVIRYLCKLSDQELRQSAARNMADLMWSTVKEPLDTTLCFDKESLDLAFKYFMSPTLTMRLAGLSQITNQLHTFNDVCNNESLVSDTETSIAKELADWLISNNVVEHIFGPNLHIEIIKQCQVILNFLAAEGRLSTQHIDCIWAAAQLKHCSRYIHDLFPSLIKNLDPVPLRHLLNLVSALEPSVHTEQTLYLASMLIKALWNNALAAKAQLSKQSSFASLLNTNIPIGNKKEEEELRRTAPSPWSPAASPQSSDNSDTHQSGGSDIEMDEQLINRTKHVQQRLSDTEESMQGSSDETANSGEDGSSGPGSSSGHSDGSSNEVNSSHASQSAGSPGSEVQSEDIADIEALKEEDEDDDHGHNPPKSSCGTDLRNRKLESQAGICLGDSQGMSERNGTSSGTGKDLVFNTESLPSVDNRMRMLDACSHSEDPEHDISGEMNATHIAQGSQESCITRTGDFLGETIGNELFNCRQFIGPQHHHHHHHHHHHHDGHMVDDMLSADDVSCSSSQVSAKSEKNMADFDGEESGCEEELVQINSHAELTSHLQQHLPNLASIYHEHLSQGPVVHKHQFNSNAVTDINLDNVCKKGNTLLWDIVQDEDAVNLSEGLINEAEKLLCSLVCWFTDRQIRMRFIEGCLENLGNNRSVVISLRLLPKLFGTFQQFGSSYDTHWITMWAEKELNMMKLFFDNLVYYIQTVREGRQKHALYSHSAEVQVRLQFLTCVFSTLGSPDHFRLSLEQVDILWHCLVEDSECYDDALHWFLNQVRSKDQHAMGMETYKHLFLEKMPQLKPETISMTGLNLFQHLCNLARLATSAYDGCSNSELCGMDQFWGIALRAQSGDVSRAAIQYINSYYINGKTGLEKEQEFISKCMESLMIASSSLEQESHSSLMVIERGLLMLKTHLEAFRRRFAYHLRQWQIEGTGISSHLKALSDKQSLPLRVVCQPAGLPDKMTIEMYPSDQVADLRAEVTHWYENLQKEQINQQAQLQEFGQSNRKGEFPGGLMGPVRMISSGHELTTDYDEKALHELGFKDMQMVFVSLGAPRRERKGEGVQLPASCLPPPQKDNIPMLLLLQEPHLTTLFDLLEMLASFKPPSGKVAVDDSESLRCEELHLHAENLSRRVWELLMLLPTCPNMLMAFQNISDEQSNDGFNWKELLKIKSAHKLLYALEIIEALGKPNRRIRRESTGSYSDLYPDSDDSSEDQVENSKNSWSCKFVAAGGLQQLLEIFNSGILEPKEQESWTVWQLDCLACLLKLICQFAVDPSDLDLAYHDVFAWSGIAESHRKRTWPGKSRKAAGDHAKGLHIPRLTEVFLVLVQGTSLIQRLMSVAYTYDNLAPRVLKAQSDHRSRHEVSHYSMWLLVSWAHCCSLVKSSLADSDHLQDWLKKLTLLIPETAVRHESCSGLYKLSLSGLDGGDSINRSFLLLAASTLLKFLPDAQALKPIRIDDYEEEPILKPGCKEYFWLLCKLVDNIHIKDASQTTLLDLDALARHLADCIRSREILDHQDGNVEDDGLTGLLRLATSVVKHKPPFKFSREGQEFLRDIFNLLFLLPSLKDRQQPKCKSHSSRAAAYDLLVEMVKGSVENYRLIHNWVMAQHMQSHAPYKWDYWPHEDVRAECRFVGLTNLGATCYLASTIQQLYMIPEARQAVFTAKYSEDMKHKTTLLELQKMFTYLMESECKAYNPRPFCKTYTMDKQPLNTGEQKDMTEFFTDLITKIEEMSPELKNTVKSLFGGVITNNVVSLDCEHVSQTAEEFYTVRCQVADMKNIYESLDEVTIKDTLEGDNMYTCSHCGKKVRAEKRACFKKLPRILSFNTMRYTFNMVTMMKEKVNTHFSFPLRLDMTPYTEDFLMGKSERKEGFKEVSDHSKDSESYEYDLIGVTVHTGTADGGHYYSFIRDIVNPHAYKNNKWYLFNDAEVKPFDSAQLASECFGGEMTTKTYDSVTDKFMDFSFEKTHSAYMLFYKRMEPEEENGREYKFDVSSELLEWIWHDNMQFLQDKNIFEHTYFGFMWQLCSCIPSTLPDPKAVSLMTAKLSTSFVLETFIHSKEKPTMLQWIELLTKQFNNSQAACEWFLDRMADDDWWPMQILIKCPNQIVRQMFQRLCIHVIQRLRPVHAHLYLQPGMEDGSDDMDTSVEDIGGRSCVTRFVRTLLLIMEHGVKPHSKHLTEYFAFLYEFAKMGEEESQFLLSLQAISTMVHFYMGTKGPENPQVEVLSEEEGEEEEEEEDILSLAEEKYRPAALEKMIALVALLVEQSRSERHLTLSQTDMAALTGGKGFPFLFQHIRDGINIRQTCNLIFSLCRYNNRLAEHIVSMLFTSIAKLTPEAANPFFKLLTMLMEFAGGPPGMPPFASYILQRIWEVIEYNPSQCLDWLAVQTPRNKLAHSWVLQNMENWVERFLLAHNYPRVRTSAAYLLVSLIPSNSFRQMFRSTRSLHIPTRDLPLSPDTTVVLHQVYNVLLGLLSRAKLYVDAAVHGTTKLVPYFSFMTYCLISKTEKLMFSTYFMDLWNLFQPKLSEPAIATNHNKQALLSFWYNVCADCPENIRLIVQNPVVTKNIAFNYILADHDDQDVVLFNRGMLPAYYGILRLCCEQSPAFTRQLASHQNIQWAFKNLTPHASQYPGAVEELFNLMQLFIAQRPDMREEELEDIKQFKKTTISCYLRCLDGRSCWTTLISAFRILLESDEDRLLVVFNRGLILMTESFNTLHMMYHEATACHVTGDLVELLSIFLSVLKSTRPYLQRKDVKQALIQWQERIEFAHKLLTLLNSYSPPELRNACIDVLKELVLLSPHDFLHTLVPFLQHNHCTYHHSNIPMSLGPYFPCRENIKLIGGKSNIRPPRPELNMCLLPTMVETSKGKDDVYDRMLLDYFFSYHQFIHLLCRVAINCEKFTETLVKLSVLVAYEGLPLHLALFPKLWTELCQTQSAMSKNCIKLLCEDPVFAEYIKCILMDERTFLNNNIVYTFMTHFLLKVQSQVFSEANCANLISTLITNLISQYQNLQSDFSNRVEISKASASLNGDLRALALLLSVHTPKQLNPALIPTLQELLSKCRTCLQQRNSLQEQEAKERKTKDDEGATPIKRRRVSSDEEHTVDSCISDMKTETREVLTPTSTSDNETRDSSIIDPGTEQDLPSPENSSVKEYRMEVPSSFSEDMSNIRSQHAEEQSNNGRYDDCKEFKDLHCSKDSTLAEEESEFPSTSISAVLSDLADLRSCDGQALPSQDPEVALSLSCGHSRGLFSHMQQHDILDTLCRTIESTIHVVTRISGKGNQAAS
Procedure, shortened: (§1)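 HEK293T lysate in Tris/CHAPS/IGEPAL buffer with protease inhibitors (495 µg per sample) was given fragment at 200 µM or vehicle for 3 h, in triplicate. It then received Biotin-Ahx-Ub-VS at 0.5 µM final for 1 h. Labelled DUBs were NeutrAvidin-enriched, digested with LysC and trypsin, and run by diaPASEF LC-MS/MS. Values are average log2 fragment/vehicle ratios by unpaired t-test on global-median-normalised Spectronaut quantities of proteins with ≥2 unique peptides.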

USP36 = biological target: T1, USP36 (UniProt Q9P275)
T1 sequence (whole entry): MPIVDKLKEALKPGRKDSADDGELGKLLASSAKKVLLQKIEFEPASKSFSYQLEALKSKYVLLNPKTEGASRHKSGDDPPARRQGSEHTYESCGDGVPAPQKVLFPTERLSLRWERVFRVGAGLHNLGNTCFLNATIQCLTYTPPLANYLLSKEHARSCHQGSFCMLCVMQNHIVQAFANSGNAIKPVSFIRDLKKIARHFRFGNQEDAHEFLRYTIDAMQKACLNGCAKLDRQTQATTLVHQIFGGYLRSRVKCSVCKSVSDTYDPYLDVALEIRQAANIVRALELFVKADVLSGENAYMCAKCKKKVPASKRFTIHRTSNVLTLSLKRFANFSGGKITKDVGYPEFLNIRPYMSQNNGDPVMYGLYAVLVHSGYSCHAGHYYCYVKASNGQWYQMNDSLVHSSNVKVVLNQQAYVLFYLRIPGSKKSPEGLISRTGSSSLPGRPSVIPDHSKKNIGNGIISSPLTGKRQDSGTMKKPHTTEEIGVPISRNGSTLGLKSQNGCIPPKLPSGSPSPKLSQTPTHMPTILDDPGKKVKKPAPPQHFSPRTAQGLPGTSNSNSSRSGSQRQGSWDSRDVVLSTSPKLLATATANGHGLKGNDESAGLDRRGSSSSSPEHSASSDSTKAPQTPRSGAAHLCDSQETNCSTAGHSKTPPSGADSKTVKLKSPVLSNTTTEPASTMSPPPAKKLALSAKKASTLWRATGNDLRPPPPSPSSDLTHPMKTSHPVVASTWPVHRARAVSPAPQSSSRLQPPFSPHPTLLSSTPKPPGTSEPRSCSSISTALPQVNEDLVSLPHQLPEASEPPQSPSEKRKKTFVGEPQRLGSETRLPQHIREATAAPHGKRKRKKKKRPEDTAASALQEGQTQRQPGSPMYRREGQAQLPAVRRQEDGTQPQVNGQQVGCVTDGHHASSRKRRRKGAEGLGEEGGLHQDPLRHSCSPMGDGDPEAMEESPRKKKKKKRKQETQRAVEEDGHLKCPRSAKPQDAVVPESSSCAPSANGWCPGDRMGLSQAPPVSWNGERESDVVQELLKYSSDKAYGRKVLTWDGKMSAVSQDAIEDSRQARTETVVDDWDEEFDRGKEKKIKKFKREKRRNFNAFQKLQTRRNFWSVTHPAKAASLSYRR
Procedure, shortened: as §1

USP38 = biological target: T2, USP38 (UniProt Q8NB14)
T2 sequence (whole entry): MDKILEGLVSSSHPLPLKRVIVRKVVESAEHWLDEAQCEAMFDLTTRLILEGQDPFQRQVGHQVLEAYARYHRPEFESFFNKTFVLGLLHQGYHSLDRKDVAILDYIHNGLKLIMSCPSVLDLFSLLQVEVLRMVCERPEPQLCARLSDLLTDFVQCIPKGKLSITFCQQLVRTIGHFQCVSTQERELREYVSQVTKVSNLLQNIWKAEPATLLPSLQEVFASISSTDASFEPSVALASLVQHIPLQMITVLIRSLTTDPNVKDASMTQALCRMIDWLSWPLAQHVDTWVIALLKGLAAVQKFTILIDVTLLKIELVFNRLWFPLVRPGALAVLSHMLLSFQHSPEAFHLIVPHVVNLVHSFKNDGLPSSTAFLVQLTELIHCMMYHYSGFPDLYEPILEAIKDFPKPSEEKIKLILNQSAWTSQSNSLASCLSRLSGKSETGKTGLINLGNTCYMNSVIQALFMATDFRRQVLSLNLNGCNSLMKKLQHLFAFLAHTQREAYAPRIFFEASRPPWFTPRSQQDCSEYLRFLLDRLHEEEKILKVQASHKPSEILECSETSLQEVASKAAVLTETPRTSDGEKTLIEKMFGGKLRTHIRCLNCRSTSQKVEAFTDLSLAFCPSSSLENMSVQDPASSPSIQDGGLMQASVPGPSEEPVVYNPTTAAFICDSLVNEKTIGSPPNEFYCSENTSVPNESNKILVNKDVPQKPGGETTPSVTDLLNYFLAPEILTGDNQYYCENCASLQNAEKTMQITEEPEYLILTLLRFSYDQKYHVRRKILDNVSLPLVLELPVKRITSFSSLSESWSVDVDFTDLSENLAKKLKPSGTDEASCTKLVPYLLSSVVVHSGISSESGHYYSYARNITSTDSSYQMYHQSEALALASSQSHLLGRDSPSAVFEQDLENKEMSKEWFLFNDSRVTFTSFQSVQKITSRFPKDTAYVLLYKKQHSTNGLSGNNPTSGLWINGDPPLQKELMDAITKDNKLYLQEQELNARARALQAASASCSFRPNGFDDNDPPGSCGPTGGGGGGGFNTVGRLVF
Procedure, shortened: as §1

USP39 = biological target: T3, USP39 (UniProt Q53GS9)
T3 sequence (whole entry): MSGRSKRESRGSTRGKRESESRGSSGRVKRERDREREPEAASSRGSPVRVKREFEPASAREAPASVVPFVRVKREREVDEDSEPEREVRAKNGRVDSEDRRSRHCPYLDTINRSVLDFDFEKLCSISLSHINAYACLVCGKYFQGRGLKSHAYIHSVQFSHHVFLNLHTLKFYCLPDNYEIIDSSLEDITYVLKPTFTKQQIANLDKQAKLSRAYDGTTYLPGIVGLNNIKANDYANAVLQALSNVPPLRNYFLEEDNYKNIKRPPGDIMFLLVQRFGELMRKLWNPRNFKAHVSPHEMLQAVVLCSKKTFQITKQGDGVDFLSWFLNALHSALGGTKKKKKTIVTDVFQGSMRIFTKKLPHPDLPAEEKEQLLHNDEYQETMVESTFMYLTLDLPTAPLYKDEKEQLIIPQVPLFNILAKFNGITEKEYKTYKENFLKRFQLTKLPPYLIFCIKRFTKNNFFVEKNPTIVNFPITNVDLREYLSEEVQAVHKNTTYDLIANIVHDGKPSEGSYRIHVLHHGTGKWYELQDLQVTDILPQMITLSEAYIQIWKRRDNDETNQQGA
Procedure, shortened: as §1

USP4 = biological target: T4, USP4 (UniProt Q13107)
T4 sequence (whole entry): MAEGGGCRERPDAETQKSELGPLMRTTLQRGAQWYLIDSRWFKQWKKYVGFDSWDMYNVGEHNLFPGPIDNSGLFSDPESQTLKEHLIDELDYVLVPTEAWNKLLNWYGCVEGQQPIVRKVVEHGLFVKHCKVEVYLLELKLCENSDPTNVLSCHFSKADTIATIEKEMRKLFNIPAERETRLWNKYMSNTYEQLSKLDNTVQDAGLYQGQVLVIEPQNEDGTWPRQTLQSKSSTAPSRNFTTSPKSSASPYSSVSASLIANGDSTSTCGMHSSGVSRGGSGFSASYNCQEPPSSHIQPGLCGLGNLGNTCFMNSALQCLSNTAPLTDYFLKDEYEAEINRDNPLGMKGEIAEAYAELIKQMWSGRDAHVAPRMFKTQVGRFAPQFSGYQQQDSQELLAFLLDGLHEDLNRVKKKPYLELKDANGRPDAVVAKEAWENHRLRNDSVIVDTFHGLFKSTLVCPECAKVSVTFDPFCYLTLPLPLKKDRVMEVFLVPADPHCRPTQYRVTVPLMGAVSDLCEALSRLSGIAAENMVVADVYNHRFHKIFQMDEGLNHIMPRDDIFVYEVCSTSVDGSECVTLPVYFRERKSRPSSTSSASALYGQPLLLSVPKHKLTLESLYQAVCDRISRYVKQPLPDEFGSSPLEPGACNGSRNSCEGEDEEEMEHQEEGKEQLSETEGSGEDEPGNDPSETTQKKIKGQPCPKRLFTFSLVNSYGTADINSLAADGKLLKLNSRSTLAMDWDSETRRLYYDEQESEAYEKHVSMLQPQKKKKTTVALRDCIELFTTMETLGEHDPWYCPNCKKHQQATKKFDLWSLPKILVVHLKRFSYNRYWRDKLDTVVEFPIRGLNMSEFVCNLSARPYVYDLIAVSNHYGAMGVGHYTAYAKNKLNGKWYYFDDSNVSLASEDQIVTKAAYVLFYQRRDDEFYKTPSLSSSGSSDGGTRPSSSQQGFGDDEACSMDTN
Procedure, shortened: as §1

Measured: log2 ratio of Biotin-Ahx-Ub-VS probe labelling

O=C(CCl)NCCC1COCCO1 (stereo not given)
inactive: USP34 -0.0886 | USP36 -0.0548 | USP38 -0.0125 | USP39 0.0236 | USP4 -0.00705
